Tau fibril ThT: tau fibrillization inhibition (ThT binding); P10636; 270,000 compounds, 2.1% hits; Potency, µM (series often up to 57.4 µM), most hits filed as inhibitors; recombinant tau K18 P301L, heparin-induced fibrillization, ThT fluorescence; further: nearly all actives have a fitted effect of over 55% in size
Target sequence (P10636 561-689 P618L limits assumed): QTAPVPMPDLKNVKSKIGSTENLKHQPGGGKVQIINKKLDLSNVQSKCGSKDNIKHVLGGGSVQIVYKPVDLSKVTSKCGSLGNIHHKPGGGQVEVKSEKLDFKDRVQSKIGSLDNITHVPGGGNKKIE
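Heparin-induced (20 uM) aggregation of recombinant human K18 P301L tau, 15 uM unlabeled with 0.24 uM labeled, pH 7 acetate buffer, 6 hr at 37 C with compound. Fibrils quantified by 30 uM ThT fluorescence after 1 hr ambient incubation.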
HTT aggregate: mutant huntingtin aggregation inhibition | PC12 HttQ103-GFP aggregates, Acumen cytometry, 40 h | Potency, µM (doses to about 46.1 µM), usual class: inhibitors | 220,000 compounds, 1.1% hits; further: nearly all actives have a fitted effect of over 60% in size
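Aggregate formation scored by laser-scanning cytometer (488 excitation, 500–530 emission) in lysed PC12 cells expressing Q103-GFP after 100 nM tebufenozide induction; library tested in dose series, with ATPLite reagent added in the multiplex.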
Tau fluor cs: counter-screen for tau fibril formation inhibitors | tau K18 P301L Alexa594 fluorescence, heparin fibrillization | Potency, µM (highest dose often 57.7 µM) | 280,000 compounds, 0.93% hits | AID 1463; further: nearly all actives have a fitted effect of over 55% in size
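Human K18 P301L tau (15 uM unlabeled plus 0.24 uM Alexa 594-labeled, final) in 100 mM sodium acetate pH 7 was mixed with compound and 20 uM heparin and incubated 6 hr at 37 C.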
HTT ATP protect: protects HTT-Q103 PC12 cells, measured by ATP; PC12 HTT-Q103 induced, cytoprotection, ATP luminescence, 40 h; 230,000 compounds, 0.14% hits; Potency, µM (series often up to 56.4 µM), usual class: activators; further: nearly all actives have a fitted effect of over 45% in size
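Cells were plated at 1500 per well in phenol red-free DMEM with 5% equine and 5% calf serum. Tebufenozide (100 nM final) and compounds were added, then ATPlite reagent, and luminescence was read.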
Tau fibril FP: blocks human tau fibril formation measured by polarization. 280,000 compounds, 0.39% hits. AID 1468. Potency, µM (doses to about 57.7 µM), actives largely listed as inhibitors. K18 P301L tau heparin fibrillization, Alexa594 FP, 6 h. P10636; further: nearly all actives have a fitted effect of over 55% in size
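Read-out: fluorescence polarization of Alexa 594-labeled tau (0.24 uM), 555 nm excitation, 632 nm emission. Mixtures held 15 uM unlabeled K18 P301L, compound and 20 uM heparin, pH 7 acetate buffer, incubated 6 hr at 37 C.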
Tau TEM fibril: Inhibits tau K18 fibrillization by TEM grading; shares compounds with Tau fibril ThT; recombinant tau K18 P301L fibrillization, TEM grading; stronger effect = higher value; fibril grade (0 = clumped fibrils, 4 = only tiny pieces) (test concentration not listed); 45 compounds, 70% hits; AID 1719;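 active means compounds whose electron micrographs showed tau fibrils broken into shorter filaments or fragments, graded high on fibril breakup; inconclusive means micrographs gave an unclear fibril picture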
tau sediment: inhibitors of human tau fibrillization, sedimentation test; shares compounds with Tau fibril ThT; recombinant tau K18 P301L (four-repeat tau fragment), sedimentation SDS-PAGE densitometry; inhibition, % at 100 µM; 110 compounds, 50% hits; AID 1720; in the data active means inhibition above about 40%; inconclusive means no clear call, values can overlap the other calls; inactive means below about 18%
Large screens that a line does not name were inactive (follow-up assays come after a bar, where shown); [ ] = dose if it differs, or a comment. Only some compounds are listed: those with a hit (about 3.7% of all), similar ones and a draw of the others. Unless noted, the call rests on the fitted dose curve; in most records, active means well fitted curve in the direction sought with a large enough effect; inconclusive means small, poorly fitted or top-dose-only effect, or another doubt; inactive means no such curve, though single readings can be large; an effect the other way counts as inactive or inconclusive.

COC(=O)c1nn(-c2ccc(OC)cc2)c(=O)c2c(N)sc(C)c12	Tau fibril ThT inconclusive (no result: HTT ATP protect) | Tau TEM fibril inconclusive | tau sediment 44
Nc1scc2c(C(=O)NCc3ccccc3)nn(-c3ccccc3)c(=O)c12	none (no result: Tau fibril ThT, HTT aggregate, Tau fluor cs, HTT ATP protect, Tau fibril FP) | tau sediment 54
CCOC(=O)c1nn(-c2ccc(Cl)cc2)c(=O)c2c(N)scc12	none (no result: Tau fibril ThT, HTT aggregate, Tau fluor cs, HTT ATP protect, Tau fibril FP) | tau sediment 62
Nc1c(-c2ccccc2)cc[nH]c1=O	none (no result: Tau fibril ThT, HTT aggregate, Tau fluor cs, HTT ATP protect, Tau fibril FP) | tau sediment inactive
O=C1Oc2ccccc2C(=O)/C1=C\N1C(=O)N/C(=C\c2ccccc2O)C1=O	none (no result: Tau fibril ThT, HTT aggregate, Tau fluor cs, Tau fibril FP)
CC(=O)Nc1ccc2c(c1)C(=Nc1ccc(C(=O)O)cc1)c1ccccc1-2	none (no result: Tau fibril ThT, HTT aggregate, Tau fluor cs, Tau fibril FP)
Cc1ccc(CSc2nncn3c2cc2sccc23)cc1	none (no result: HTT aggregate, HTT ATP protect)
Cc1[nH]c(=O)c(C#N)cc1-c1ccncc1	HTT ATP protect inconclusive | tau sediment inactive
COc1ccccc1-c1cc(N)n(S(=O)(=O)c2cccc3nsnc23)n1	none (no result: Tau fibril ThT)
CCn1nccc1C(=O)Nc1cc(Cl)cc(Cl)c1	Tau fibril ThT inconclusive, Tau fluor cs inconclusive, Tau fibril FP 28µM | tau sediment inconclusive
CC1CCN(C(=O)c2ccc(S(=O)(=O)Cc3cccc(F)c3)c([N+](=O)[O-])c2)CC1	Tau fibril ThT inconclusive, HTT aggregate inconclusive
CCN(Cc1ccccc1)c1ccccc1	none (no result: Tau fibril ThT, HTT aggregate, Tau fluor cs, Tau fibril FP)
Cc1cccc(C2=NN(c3ccc(Br)cc3)[C@@H](C(=O)N3CCOC3=O)[C@@H]2c2ccccc2)c1	Tau fluor cs inconclusive (no result: HTT aggregate)
CCOP(=O)(OCC)c1nc(-c2ccccc2)oc1NCc1ccccc1	none
Nc1ncnc2c1ncn2[C@@H]1O[C@H](COP(=O)(O)OP(=O)(O)OC[C@H]2OC(O)[C@H](O)[C@@H]2O)[C@@H](O)[C@H]1O (stereo not given in full)	none (no result: HTT aggregate)
CN(c1ccccc1)S(=O)(=O)c1nnc(NC(=O)C2CCCCC2)s1	Tau fibril ThT 2.5µM, Tau fluor cs inconclusive, Tau fibril FP inconclusive (no result: HTT aggregate, HTT ATP protect) | Tau TEM fibril 3 | tau sediment 80
CCOC(=O)c1nn(-c2ccc(C)cc2)c(=O)c2c(N)scc12	Tau fibril ThT 14µM, Tau fluor cs inconclusive, Tau fibril FP inconclusive | tau sediment inconclusive
O=C(O)CC1S/C(=N/N=C/c2ccc(-c3ccc(Cl)cc3[N+](=O)[O-])o2)NC1=O (stereo not given)	Tau fibril ThT 1µM, Tau fluor cs inconclusive, Tau fibril FP 1.6µM | Tau TEM fibril 3 | tau sediment 74
O=C(NCCc1ccccc1)c1cnc2sc(N3CCCCC3)nn2c1=O	none (no result: HTT aggregate, HTT ATP protect)
CCOC(=O)c1nn(-c2ccc(F)cc2)c(=O)c2c(N)scc12	none | tau sediment 64
O=C(NCC(c1ccc2c(c1)OCO2)N1CCOCC1)C(=O)Nc1ccc(Cl)cc1 (stereo not given)	Tau fibril ThT inconclusive (no result: HTT aggregate, HTT ATP protect)
O=C(Nc1ccc(OC(F)(F)F)cc1)Nc1cccc([N+](=O)[O-])c1	Tau fibril ThT inconclusive, HTT aggregate inconclusive, Tau fluor cs 1.8µM[quencher], Tau fibril FP 4.5µM | tau sediment inactive
Cc1ccc(C(=O)Nc2nc(=O)n(C(=O)CC(C)C)s2)cc1	Tau fibril ThT inconclusive, Tau fibril FP inconclusive | tau sediment inactive
Cn1cc(Cl)c(C(=O)Nc2cccc(Cl)c2Cl)n1	none | tau sediment inactive
CC1CCN(S(=O)(=O)c2ccc(NC(=O)Cc3ccccc3)cc2)CC1	Tau fluor cs inconclusive, Tau fibril FP inconclusive
Nc1scc2c(C(=O)O)nn(-c3ccccc3)c(=O)c12	none (no result: Tau fibril ThT, HTT aggregate, Tau fluor cs, HTT ATP protect, Tau fibril FP) | tau sediment 84
N#Cc1cccc(NC(=O)c2ccc3c(c2)N(Cc2cccc(Cl)c2)C(=O)c2ccccc2S3(=O)=O)c1	Tau fibril FP 13µM (no result: HTT aggregate, HTT ATP protect) | tau sediment inactive
CCOc1ccccc1NC(=O)c1cc2cc(C)ccc2n1C	Tau fibril ThT inconclusive (no result: HTT aggregate, HTT ATP protect)
COc1ccc(NC(=O)c2cc3ccccc3o2)c(OC)c1	none (no result: HTT aggregate, HTT ATP protect)
OC[C@@H]1NC[C@@H](O)[C@H]1O	none (no result: Tau fibril ThT, HTT aggregate, Tau fluor cs, Tau fibril FP)
NC(=O)CC(NC(=O)c1ccc(Br)cc1)c1ccc(NCc2ccc(F)cc2)c([N+](=O)[O-])c1 (stereo not given)	Tau fibril ThT inconclusive, Tau fluor cs inconclusive
COc1ccc(CNC(=O)CCS(=O)(=O)c2cc(Br)cc3c2N(C(=O)C2CC2)CC3)cc1	none (no result: HTT aggregate, HTT ATP protect)

Screening data deposited in PubChem by National Center for Advancing Translational Sciences (NCATS).
